Measured values: PubChem BioAssay (NCATS)
Inconclusive results are not listed. Activity calls are given as the source filed them. Calls come from the whole dose curve; as a rule, active = well fitted inhibition curve with a large enough effect; inconclusive = small, poorly fitted or top-dose-only effect; inactive = no such curve, though single readings can be large or run the other way.

Test: Primary qHTS for small molecule stabilizers of the endoplasmic reticulum resident proteome: Secreted ER Calcium Modulated Protein (SERCaMP) assay (AID 1508630)
Conditions: SH-SY5Y GLuc-SERCaMP (Gaussia luciferase released on ER calcium loss) secretion, thapsigargin, luminescence; series mostly up to 38.4 µM
Excerpt: Assay Provider: Brandon K. Harvey Ph.D.
National Institute on Drug Abuse, National Institutes of Health, Baltimore, MD
Endoplasmic reticulum (ER) dysregulation is associated with human pathologies including neurodegenerative, cardiovascular, muscular, and diabetic conditions. Maintenance of ER calcium is critical for functions of the ER and its depletion can lead to loss of ER resident proteins, in a process termed exodosis. Therapeutic compounds capable of attenuating the redistribution of ER proteins under pathological conditions may slow or stop disease progression. To identify such compounds, we performed a quantitative high-throughput screen (qHTS) using the SERCaMP assay, which monitors secretion of ER resident proteins triggered by calcium depletion.
SERCaMP was initially developed as a reporter of ER calcium homeostasis using a Gaussia luciferase with a modified signal peptide and carboxy-terminus (GLuc-SERCaMP), modifications that confer secretion of the reporter in response to ER calcium depletion (Henderson et al., 2014). The assay was used to screen 9,501 compounds, including a collection of drugs approved by the FDA (US), EMA (EU), NHI (Japan), and HC (Canada) regulatory agencies (Huang et al., 2011). Since the SERCaMP reporter reflects the exodosis phenomenon (Trychta et al., 2018a), compounds identified in the screen have the potential to prevent exodosis by different mechanisms such as stabilizing ER calcium or augmenting ERS retrieval.
1. Henderson, M.J., Wires, E.S., Trychta, K.A., Richie, C.T., and Harvey, B.K. (2014). SERCaMP: a carboxy-terminal protein modification that enables monitoring of ER calcium homeostasis. Mol Biol Cell 25, 2828-2839.
2. Huang, R., Southall, N., Wang, Y., Yasgar, A., Shinn, P., Jadhav, A., Nguyen, D.T., and Austin, C.P. (2011). The NCGC pharmaceutical collection: a comprehensive resource of clinically approved drugs enabling repurposing and chemical genomics. Sci Transl Med 3, 80ps16.
3. Trychta, K.A., Back, S., Henderson, M.J., and Harvey, B.K. (2018a). KDEL Receptors Are Differentially Regulated to Maintain the ER Proteome under Calcium Deficiency. Cell Rep 25, 1829-1840 e1826.
SEQUENCE No. (1, 2, 3, etc.); […] (e.g., Cells, Incubation, Reagent, etc.); VALUE and DESCRIPTION.
1; Reagent; 5 uL; 1000 SH-SY5Y cells per wells
3; Compound; 23 nL; Control inhibitor / compound library
5; Reagent; 100 nM; Thapsigargin
7; Reagent; 1 uL; 0.5x coelenterazine
8; Detection; Luminescence; ViewLux imaging system
NOTES (numbers refer to sequence above)
1; SH-SY5Y human neuroblastoma cells stably expressing GLuc-SERCaMP (SH-SY5Y-GLuc-ASARTDL) cells were seeded in 1,536 well white tissue culture treated plates (Corning, Cat# 7464) in DMEM-high glucose-sodium pyruvate (ThermoFisher Scientific, Cat #10569) supplemented with 10% bovine growth serum (Hyclone), 10 U/ml penicillin (Gibco), 10 ug/ml streptomycin (Gibco), and 20 mM HEPES.
2; Assay plates were incubated for 5 hour at 37C in a humidified incubator containing 5% CO2.
3; qHTS libraries (23 nl, final concentrations of 1.53 uM, 7.67 uM, 38.3 uM) or controls (neutral control: DMSO, positive control: dantrolene) were added using a Kalypsis pin-tool Robotic System equipped with 1536 pinheads.
4; Cells were then incubated for 16 hours at 37C, 5% CO2.
5; Thapsigargin was added at 100 nM to deplete ER calcium stores.
6; Cells were incubated for 4 hour (37 °C, 5% CO2)
7; Gaussia luciferase in the medium was measured by adding 1 ul of 0.5x coelenterazine (final concentration 0.07x) prepared in Gaussia Luciferase Glow Assay Buffer (Pierce), without addition of the Cell Lysis Buffer Reagent.
8; Luminescence was measured using a ViewLux […] CCD imaging system (Perkin Elmer) equipped with clear filters. […] The same controls were also used for the calculation of the Z' factor, a measure of assay quality control, as previously described (Zhang et al., 1999). […]

Row | Structure (SMILES) | outcome
1 | CC1COC2(c3ccccc3Cl)c3cc(Cl)ccc3NC(=O)CN12 (stereo not given) | inactive
2 | CCc1cc(OC)c(C[C@H](C)N)cc1OC | inactive
3 | COCC(=O)N(c1c(C)cccc1C)C(C)C(=O)OC (stereo not given) | inactive
4 | C[C@H]1C(=O)O[C@@H]2CCN3CC=C(COC(=O)[C@](C)(O)[C@]1(C)O)[C@H]23 | inactive
5 | CN1C[C@@H](NS(=O)(=O)N(C)C)C[C@@H]2c3cccc4c3c(cn4C)C[C@H]21 | inactive
6 | CN(C)CCc1c[nH]c2cccc(O)c12 | inactive
7 | CC(C)NCC(O)c1ccc(N)c(C#N)c1 (stereo not given) | inactive
8 | NC(=O)CN1CCCC1=O | inactive
9 | COc1cc(CC(C)N)cc2c1OCO2 (stereo not given) | inactive
10 | C[C@H](N)[C@H](O)c1ccc(O)c(O)c1 | inactive
11 | CCOP(=S)(OCC)O/N=C(\C#N)c1ccccc1 | inactive
12 | C#C[C@]1(O)CC[C@H]2[C@@H]3CCC4=CC(=O)CCC4=C3C=C[C@@]21CC | inactive
13 | CCC1(CC)C(=O)NC(=O)NC1=O | inactive
14 | CN(C)CCc1c[nH]c2ccccc12 | inactive
15 | Oc1ccc([C@H]2CNCc3c2ccc(O)c3O)cc1O | inactive
16 | ClC1=C(Cl)C2(Cl)C(CBr)CC1(Cl)C2(Cl)Cl (stereo not given) | inactive
17 | CCC(=O)O[C@H]1CC[C@H]2[C@@H]3CCC4=CC(=O)CC[C@]4(C)[C@H]3CC[C@]12C | inactive
18 | C[C@]12C=CC(=O)C=C1CC[C@@H]1[C@@H]2CC[C@@]2(C)[C@H]1CC[C@]2(C)O | inactive
19 | C[C@]12CC[C@H]3[C@@H](CCC4=CC(=O)CC[C@@H]43)[C@@H]1CC[C@@H]2O | inactive
20 | CCCOC(=O)Cc1ccc(OCC(=O)N(CC)CC)c(OC)c1 | inactive

Row | Structure (SMILES) | outcome
21 | C[C@@H]1CN(C2CCC(C#N)(c3ccc(F)cc3)CC2)CC[C@]1(C(=O)O)c1ccccc1 (stereo not given in full) | inactive
22 | C[C@@H]1CC[C@H]2[C@@H](C)C(=O)O[C@@H]3O[C@@]4(C)CC[C@@H]1[C@]32OO4 | inactive
23 | C=CCOC(Cn1ccnc1)c1ccc(Cl)cc1Cl (stereo not given) | inactive
24 | CN(C)C(=O)Oc1cc(OC(=O)N(C)C)cc(C(O)CNC(C)(C)C)c1 (stereo not given) | inactive
25 | Cc1nc2ccccc2c(=O)n1-c1ccccc1Cl | inactive
26 | O=C(CCCCl)c1ccc(F)cc1 | inactive
27 | Oc1c(Br)cc(Br)cc1Br | inactive
28 | O=C(CBr)Nc1ccc(Cl)cc1C(=O)c1ccccc1F | inactive
29 | COc1ccc2[nH]cc(CCN(C(C)C)C(C)C)c2c1 | inactive
30 | CC(C)[N+](C)(CCC(C(N)=O)(c1ccccc1)c1ccccc1)C(C)C | inactive
31 | N#Cc1nn(-c2c(Cl)cc(C(F)(F)F)cc2Cl)c(N)c1S(=O)C(F)(F)F (stereo not given) | inactive
32 | CCOC(=O)NC(C)(C)Cc1ccc(Cl)cc1 | inactive
33 | C[C@]12Cc3nonc3C[C@@H]1CC[C@@H]1[C@@H]2CC[C@@]2(C)[C@H]1CC[C@]2(C)O | inactive
34 | c1ccc2c(c1)Sc1ccccc1N2CC1CN2CCC1CC2 (stereo not given) | inactive
35 | CN1C(=O)CN=C(c2ccccc2)c2cc(Cl)ccc21 | inactive
36 | O=C(NC(=O)c1c(F)cccc1F)Nc1cc(Cl)c(OC(F)(F)C(F)C(F)(F)F)cc1Cl (stereo not given) | inactive
37 | C=CC[C@]1(O)CC[C@H]2[C@@H]3CCC4=CC(=O)CCC4=C3C=C[C@@]21C | inactive
38 | CCOC(=O)C(c1c(O)c2ccccc2oc1=O)c1c(O)c2ccccc2oc1=O | inactive
39 | C[C@]12CC[C@H]3[C@@H](CC=C4C[C@@H](O)CC[C@@]43C)[C@@H]1CC[C@@H]2O | inactive
40 | Cc1nnc2n1-c1sc(CCc3ccc(CC(C)C)cc3)cc1C(c1ccccc1Cl)=NC2C (stereo not given) | inactive
